# In the library only some 2.9% were active in any assay of this set; here they are far more common.
# D3 ag – qHTS of D3 Dopamine Receptor Agonist: qHTS. D(3) dopamine receptor (Homo sapiens), P35462. D3R DiscoveRx beta-arrestin cells, luminescence, 90 min. max activation, %. 410,000 compounds, 0.58% hits. AID 652048, 2013; in the data active = max activation above about 30%; also: 0% is about no effect
# Target sequence (P35462 whole entry, looked up): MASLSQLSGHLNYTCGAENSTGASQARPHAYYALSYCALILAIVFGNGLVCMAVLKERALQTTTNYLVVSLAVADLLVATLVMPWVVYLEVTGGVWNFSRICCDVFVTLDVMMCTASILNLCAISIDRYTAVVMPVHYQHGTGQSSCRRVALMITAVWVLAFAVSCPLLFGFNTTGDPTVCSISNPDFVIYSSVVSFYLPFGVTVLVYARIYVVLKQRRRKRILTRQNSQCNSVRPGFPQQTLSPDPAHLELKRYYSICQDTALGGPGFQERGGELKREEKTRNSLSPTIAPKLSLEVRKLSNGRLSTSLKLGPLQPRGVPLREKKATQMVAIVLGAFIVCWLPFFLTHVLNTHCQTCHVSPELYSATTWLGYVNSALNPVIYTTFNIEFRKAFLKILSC
#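 Agonist-mode cell screen: cells plated at 1500/well and incubated overnight at 37 °C, then exposed to library compounds for 90 min at 37 °C. Detection reagent was added for 30–60 min at room temperature, and luminescence was read.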
# DRD3 antagonist – qHTS of D3 Dopamine Receptor Antagonist: qHTS | max response, negative = inhibition, % | 360,000 compounds, 2.5% hits | D3R cells, DiscoveRx beta-arrestin luminescence, antagonist mode; stronger effect = lower value | D(3) dopamine receptor (Homo sapiens), P35462; in the data active = max response below about -50%; inconclusive = no clear call, values can overlap the other calls; also: % is scaled to controls: 0 for no effect and ±100 for the full control effect
#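 Cells plated overnight at 1500 cells/well, then exposed to library compounds with dopamine controls for 90 minutes at 37 degrees C. DiscoveRx reagent added for 30–60 minutes at room temperature; luminescence read, quantitative HTS format.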
# a7 integrin act – qHTS for Activators of Integrin-Mediated Alleviation for Muscular Dystrophy; alpha7betagal myoblasts, beta-gal FDG fluorescence, 48 h; Potency, µM (highest dose often 38.3 µM), for the others: at the top dose activation, hits mostly activators; 350,000 compounds, 0.064% hits; active = well fitted activation curve with a large enough effect; inconclusive = small, poorly fitted or top-dose-only effect; inactive = no such curve, though single readings can be large or run the other way;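 also: potency is read from the fitted curve at half-maximal effect; 100% = response of the positive control SU9516; nearly all actives have a fitted effect of over 60% in size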
#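 Alpha7betagal+/- myoblasts (passage 13) were plated 16-24 hr, then exposed to compounds (1:260 dilution of DMSO stock) for 48 hours at 37C. After MPER lysis, β-galactosidase reporter activity was read as FDG fluorescence (ex 480/em 540) after 30 minutes.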
# * = called active by the depositor; ? = inconclusive; / = no result given; [ ] = remark or other dose.
SMILES,D3 ag,DRD3 antagonist,a7 integrin act
COCCN(C(=O)COC(=O)c1ccco1)c1c(N)n(Cc2ccccc2)c(=O)[nH]c1=O,5,-4,-12%
Cc1ccc(NC(=O)COc2ccccc2CNC(C)(C)CC(C)(C)C)cc1,-11,-6,14µM*
COc1ccc(-c2csc(C(O)c3ccc(F)c(F)c3)n2)cn1 (stereo not given),8,4,/
O=C(CNC(=O)c1cccc(Br)c1)N/N=C/c1cccs1,-12,-13,10%
O=C(c1cccc(S(=O)(=O)N2CCc3ccccc3C2)c1)N1CCN(c2ccccc2)CC1,2,14,-29%
Cc1cc2c(cc1C)NC(c1c(C)n(C)n(-c3ccccc3)c1=O)C1=C(CC(C)(C)CC1=O)N2 (stereo not given),-2,-93*,21%
CC(C)C(=O)Nc1c2c(nc3ccccc13)N(C)CC2,5,12,3%
O=C(Cn1c(=O)oc2ccccc21)N(Cc1ccccc1)C1CCS(=O)(=O)C1 (stereo not given),7,0,7%
COc1ccc(-c2noc3c2-c2nc(-c4cccc(C)c4)sc2CC3)cc1,59*,45,4%
COc1ccc(C(=O)N/N=C/c2cn[nH]c2-c2ccc(OC)cc2OC)cc1,-20,-26,-21%
C=CCc1ccc(OCCCNC2CCCC2)c(OC)c1,-14,-20,-60%
CCc1nnc(NC(=O)c2ccc(S(=O)(=O)N(CC)Cc3ccccc3)cc2)o1,8,-99*,-35%
Cc1sc2ncn(CC(=O)Nc3ccc(F)cc3F)c(=O)c2c1S(=O)(=O)N1CCC(C)CC1,-1,/,/
COc1ccccc1CNC(=O)CC(NS(=O)(=O)c1ccc(C)cc1)c1ccco1 (stereo not given),1,3,7%
O=S(=O)(c1ccc(Br)cc1Cl)N1CCN(CCO)CC1,-11,-8,33%
O=C(N/N=C/c1ccncc1)c1sc2ccccc2c1Cl,-2,-4,5%
Cc1ccc(OCC(=O)Nc2oc(-c3ccccc3)c(-c3ccccc3)c2C#N)cc1,8,-27,-17%
Cc1ccc(CN2CCN(Cc3cccc4c3OCO4)CC2CCO)cc1 (stereo not given),-28,-94*,-16%
CCOC(=O)c1c(C)n(C)c2ccc(OCC(O)Cn3nc(C)cc3C)cc12 (stereo not given),-3,37,-12%
Cc1ccc(S(=O)(=O)NNC(=O)CCC(=O)Nc2ccccc2Cl)cc1,-4,-22,?
Cc1nc(Nc2cc(F)ccc2C)c2nnn(Cc3ccccc3)c2n1,1,-14,6%
Cc1n[nH]c(=S)n1/N=C/c1cccc(OCc2ccccc2)c1,-2,-7,5%
O=C(CC(=O)c1cc(Cl)ccc1O)c1ccccc1,4,13,-53%
COc1ccc2[nH]c3c(c2c1)CNCC3,4,19,5%
CCOc1ccc(NC(=O)c2ccc(NS(=O)(=O)c3cccc4cccnc34)cc2)cc1,6,7,-4%
SMILES,D3 ag,DRD3 antagonist,a7 integrin act
CC(=O)c1ccc(NC(=O)c2ccc(-c3nc(CSc4ccccc4)c(C)o3)cc2)cc1,13,/,/
Nc1ncnc2c1ncn2[C@@H]1O[C@H](CNC(=O)[C@@H](N)CO)[C@@H](O)[C@H]1O,5,-13,0%
COc1ccc(C2=NCCc3cc(OC)c(OC)cc32)cc1,-3,5,25%
O=C(Nc1ccc(F)cc1)C(c1ccccc1OC(F)(F)F)N1CCN(c2cccc(C(F)(F)F)n2)CC1 (stereo not given),-10,-55*,/
O=C(CCN1CCN(c2ccccc2)CC1)Nc1ccc2c(c1)OCO2,26,?,36%
Oc1ccccc1CNc1nc2ccccc2n1CCN1CCCCC1,-13,-74*,-3%
CC(C)C[C@@H](CN)NC(=O)c1nc[nH]c1C(=O)N[C@@H](Cc1ccccc1)C(=O)CNC[C@H](C)NC(=O)c1nc[nH]c1C(=O)N[C@@H](C)C(=O)O,43*,21,6%
O=C(Oc1ccc2c3c(c(=O)oc2c1)CCC3)c1ccco1,-22,-17,28%
Brc1cc2[nH]cnc2c2ccccc12,46*,19,-27%
CCCN(CCO)Cc1ccc(Cl)c(Cl)c1,-32,-59*,-7%
COc1cccc(NC(=O)CN(C)CC(=O)Nc2ccc(Cl)cc2[N+](=O)[O-])c1,2,1,6%
O=C1NC[C@@H](CCCCN2C[C@H](Cc3ccc(O)cc3)N(CCC3CCCCC3)C(=O)C2=O)N(CC2CCCCC2)C1=O,-16,-63*,/
O=C(Oc1ccc(/C=N/n2cnnc2)cc1)c1cccc([N+](=O)[O-])c1,5,-8,0%
C=Cc1ccc(CN2CCCN(Cc3ccc(Cl)cc3)S2(=O)=O)cc1,4,10,3%
CC(=O)CC1(O)C(=O)N(CN2CCN(c3ccccc3)CC2)c2ccccc21 (stereo not given),-24,-58*,-7%
O=C(NC1(C(F)(F)F)C(=O)Nc2c1c(=O)[nH]c(=O)n2Cc1ccccc1)c1ccc(Cl)cc1 (stereo not given),-2,0,6%
CO[C@@H]1CN(C)C(=O)c2cc(NC(=O)NC3CCCCC3)ccc2OC[C@@H](C)N(CC2CCOCC2)C[C@@H]1C,-7,-60*,/
O=[N+]([O-])c1ccc(O)c(/C=N/Nc2ccccn2)c1,-12,-70*,-6%
COCCOCC(O)CN1CCN(c2ccccc2)CC1 (stereo not given),11,-78*,7%
CCN(CCCn1c(=S)[nH]c2ccc(N3CCOCC3)cc2c1=O)c1ccccc1,-1,-21,-3%
COc1ccc(C2Nc3ccccc3C(=O)N2Cc2ccccc2)cc1COc1ccccn1 (stereo not given),7,6,-10%
CC(C)Nc1nc(-c2ccccc2F)c2sc(-c3ccccc3)cc2n1,9,55,/
CCN(CC)CCN(C)Cc1ccc(Br)cc1,-25,-55*,-26%
O=C(c1[nH]c(C(F)(F)F)nc1-c1ccccc1)N1CCN(c2cccc(C(F)(F)F)n2)CC1,-6,-55*,/
S=C1NCCc2ccccc2C1c1ccccc1Cl (stereo not given),-3,-64*,-6%
SMILES,D3 ag,DRD3 antagonist,a7 integrin act
c1ccc(-c2ccccc2OCCCCN2CCCCCC2)cc1,-3,-86*,-63%
CC1CCCN(C(=O)CNC(=O)c2cccs2)C1 (stereo not given),0,0,-14%
COC(=O)N/N=C/c1cc(N=Nc2ccccc2)ccc1O,-27,-63*,-1%
O=S(=O)(Nc1ccc(-n2cnnn2)cc1)c1ccccc1F,-9,?,11%
CC1(C)[C@@H](O)CC[C@]2(C)C3C(O)C=C4[C@H]5C[C@@](C)(CO)CC[C@]5(C)CC[C@]4(C)[C@]3(C)CC[C@@H]12 (stereo not given in full),65*,53,5%
CS(=O)(=O)N1CCC(Oc2ccccc2C(=O)N2CCN(CC3CC3)CC2)CC1,6,1,-10%
CCOC(=O)C1CCN(C(=O)c2cc(COc3ccc(OC)c4ccccc34)on2)CC1,-1,2,17%
Cn1c(=O)oc2cc(S(=O)(=O)Nc3cccc([N+](=O)[O-])c3)ccc21,-28,-88*,8%
COc1ccccc1-n1c(SCC(=O)Nc2cc(C)on2)nc2c([nH]c3ccccc32)c1=O,5,3,0%
COc1cc(C(=O)NCC(c2ccco2)N2CCCC2)ccc1OCc1ccc(Cl)cc1Cl (stereo not given),-2,?,-88%
COc1ccc(C(CNC(=O)COc2ccccc2C)N2CCCC2)cc1 (stereo not given),-41,?,-18%
Cn1c2c(c(=O)n(C)c1=O)C(CC(=O)Nc1ccc(F)cc1)C(=O)N2 (stereo not given),3,10,17%
CSc1nnc(NC(=O)c2ccc(S(=O)(=O)N3CCOCC3)cc2)s1,2,-59*,2%

# From PubChem BioAssay
